PubChem BioAssay (NCATS)
Records with an inconclusive call do not appear. Active and inactive are the calls of the source. Calls come from the whole dose curve; as a rule, active = well fitted curve in the direction sought with a large enough effect; inconclusive = small, poorly fitted or top-dose-only effect, or another doubt; inactive = no such curve, though single readings can be large; an effect the other way counts as inactive or inconclusive.

What was measured:
[1] = qHTS of pediatric cancer cell lines to identify multiple opportunities for drug repurposing: Confirmatory screen for BT-12 cells (AID 1347112); note: nearly all actives have a fitted effect of over 55% in size
In short: (§1)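 Viability after 48 h compound treatment at 37C, 500-1,000 cells/well, read as ATP luminescence with CellTiter-Glo. Primary screens used 11-point (MIPE, 0.78 nM-46 µM) or 8-point (NPC, 0.59 nM-46 µM) final concentrations; follow-up screens used 11-point dilutions.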

[2] = qHTS of pediatric cancer cell lines to identify multiple opportunities for drug repurposing: Confirmatory screen for DAOY cells (AID 1347114); note: nearly all actives have a fitted effect of over 65% in size
In short: (§2)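 Viability measured as metabolically active cells via CellTiter-Glo luminescence following 48 hours of compound exposure, 11-point dilutions in confirmatory testing. 500-1,000 cells/well plated 5 hours before dosing; controls were DMSO and 2.3 µM bortezomib.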

[3] = qHTS of pediatric cancer cell lines to identify multiple opportunities for drug repurposing: Confirmatory screen for BT-37 cells (AID 1347117); note: nearly all actives have a fitted effect of over 55% in size
In short: as §1

[4] = qHTS of pediatric cancer cell lines to identify multiple opportunities for drug repurposing: Confirmatory screen for MG 63 (6-TG R) cells (AID 1347119); note: nearly all actives have a fitted effect of over 55% in size
In short: as §1

[5] = qHTS of pediatric cancer cell lines to identify multiple opportunities for drug repurposing: Confirmatory screen for Rh41 cells (AID 1347123);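 note: 48 h compound exposure; nearly all actives have a fitted effect of over 60% in size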
In short: as §1

[6] = qHTS of pediatric cancer cell lines to identify multiple opportunities for drug repurposing: Confirmatory screen for RD cells (AID 1347124);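 note: cells exposed to compound for 48 h before viability readout; nearly all actives have a fitted effect of over 65% in size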
In short: as §1

[7] = qHTS of pediatric cancer cell lines to identify multiple opportunities for drug repurposing: Confirmatory screen for Rh18 cells (AID 1347125); note: nearly all actives have a fitted effect of over 55% in size
In short: as §1

[8] = qHTS of pediatric cancer cell lines to identify multiple opportunities for drug repurposing: Confirmatory screen for SK-N-MC cells (AID 1347111);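 note: cells exposed to compound for 48 h before the readout; nearly all actives have a fitted effect of over 70% in size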
In short: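 SK-N-MC cells at 500-1,000 cells/well in growth media were pre-incubated 5 h, then exposed to compounds at 11-point dilutions for 48 h at 37 degrees C, 5% CO2. Viability was read as CellTiter-Glo luminescence.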

[9] = qHTS of pediatric cancer cell lines to identify multiple opportunities for drug repurposing: Confirmatory screen for SJ-GBM2 cells (AID 1347116); note: nearly all actives have a fitted effect of over 60% in size
In short: as §2

[10] = qHTS of pediatric cancer cell lines to identify multiple opportunities for drug repurposing: Confirmatory screen for TC32 cells (AID 1347118); note: nearly all actives have a fitted effect of over 65% in size
In short: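 qHTS, TC32, 48 h drug treatment, CellTiter-Glo luminescence as a proxy for metabolically active cells; primary top concentration 46 µM (MIPE 11-pt, NPC 8-pt); confirmatory 11-pt.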

Measured: Potency
Potency is the fitted concentration of half-maximal effect.

CC(=O)OCC(=O)[C@@]1(O)[C@H](OC(C)=O)C[C@H]2[C@@H]3CCC4=CC(=O)C=C[C@]4(C)[C@@]3(F)[C@@H](O)C[C@@]21C
not listed: [8] | [9] | [10]
inactive: all other assays above

C[C@]12CCC(=O)C=C1CC[C@@H]1[C@@H]2[C@@H](O)C[C@@]2(C)[C@H]1CC[C@]2(O)C(=O)COC(=O)CCC(=O)O
active: [8] 18.5 µM
not listed: [10]
inactive: all other assays above

Cc1ccc(C(=O)Oc2ccc(C(O)CNC(C)(C)C)cc2OC(=O)c2ccc(C)cc2)cc1 (stereo not given)
active: [8] 11.7 µM | [10] 5.22 µM
not listed: [2] | [5]
inactive: all other assays above

C[C@H]1C[C@@H]2[C@H]([C@@H](O)C[C@@]3(C)[C@H]2CC[C@]3(O)C(=O)CO)[C@@]2(C)C=CC(=O)C=C12
inactive: [1] | [2] | [9] | [5] | [7]

C[C@H]1C[C@H]2[C@@H]3CCC4=CC(=O)C=C[C@]4(C)[C@H]3C(=O)C[C@]2(C)[C@@]1(O)C(=O)CO
inactive: [2]
active: [9] 4.65 µM | [3] 2.93 µM | [4] 4.65 µM | [6] 2.93 µM | [7] 3.29 µM

CCC(=O)O[C@]1(C(=O)COC)[C@@H](C)C[C@H]2[C@@H]3CCC4=CC(=O)C=C[C@]4(C)C3(F)[C@@H](O)C[C@@]21C (stereo not given in full)
active: [4] 26.1 µM | [5] 16.5 µM
inactive: all other assays above

CC(=O)[C@@]1(O)CC[C@H]2[C@@H]3C[C@H](C)C4=CC(=O)CC[C@]4(C)[C@H]3CC[C@@]21C
inactive: [3] | [7]
active: [8] 4.14 µM | [9] 1.17 µM | [10] 10.4 µM | [6] 0.827 µM

O=[N+]([O-])c1ccc(O)c2ncccc12
active: [8] 8.27 µM | [1] 20.8 µM | [3] 7.37 µM | [10] 5.85 µM | [7] 10.4 µM

CCN(CC)CC(=O)OCC(=O)[C@@]1(O)CC[C@H]2[C@@H]3CCC4=CC(=O)CC[C@]4(C)[C@H]3[C@@H](O)C[C@@]21C
active: [10] 11.7 µM
inactive: [1] | [2] | [3] | [5] | [7]

CC[C@@]1(O)C(=O)OCc2c1cc1n(c2=O)Cc2c-1nc1ccccc1c2/C=N/OC(C)(C)C
active: [8] 0.0052 µM | [1] 1.04 µM | [9] 0.0928 µM | [3] 0.0093 µM | [10] 0.0052 µM | [4] 0.0185 µM | [5] 0.522 µM | [7] 0.465 µM

CCOC(=O)O[C@]1(C(=O)OCCl)CC[C@H]2[C@@H]3CCC4=CC(=O)C=C[C@]4(C)[C@H]3[C@@H](O)C[C@@]21C
not listed: [8] | [10]
inactive: all other assays above

Cc1cc(OCCOCC[N+](C)(C)Cc2ccccc2)ccc1C(C)(C)CC(C)(C)C
active: [8] 2.61 µM | [1] 13.1 µM | [2] 11.7 µM | [9] 14.7 µM | [3] 10.4 µM | [10] 2.93 µM | [4] 9.27 µM | [5] 7.37 µM | [6] 10.4 µM | [7] 18.5 µM

CC(=O)O[C@@H]1C(=O)O[C@@H]2[C@H]1OC(=O)[C@@H]2OC(C)=O
inactive: [1] | [3] | [4] | [7]
active: [8] 16.5 µM | [6] 1.17 µM

CCCCC(CC)CNC(=O)CC(C)OC(=O)CCC(=O)O (stereo not given)
not listed: [8] | [10]
inactive: all other assays above

COc1cc(/C=C/C(N)=O)cc(OC)c1OC
inactive: [2] | [10] | [5] | [7]

O=c1[nH]sc2cc(Cl)ccc12
active: [8] 9.27 µM | [1] 16.5 µM | [9] 20.8 µM | [10] 20.8 µM | [4] 20.8 µM | [5] 1.85 µM

CCC1=C[C@@H]2CN(C1)Cc1c([nH]c3ccccc13)[C@@](C(=O)OC)(c1cc3c(cc1OC)N(C)[C@H]1[C@@](O)(C(=O)OC)[C@H](OC(C)=O)[C@]4(CC)C=CCN5CC[C@]31[C@@H]54)C2
inactive: [7]
active: [8] 0.0185 µM | [1] 0.0522 µM | [2] 0.0329 µM | [9] 0.0522 µM | [3] 0.0261 µM | [10] 0.0165 µM | [4] 0.0233 µM | [6] 0.0293 µM

CCCCC(=O)OCC(=O)[C@H]1[C@H](C)C[C@H]2[C@@H]3C[C@H](F)C4=CC(=O)C=C[C@]4(C)[C@@]3(F)[C@@H](O)C[C@@]21C
active: [8] 10.4 µM | [1] 14.7 µM | [9] 20.8 µM | [3] 20.8 µM | [10] 16.5 µM | [4] 18.5 µM | [5] 29.3 µM | [7] 20.8 µM
inactive: [2]

N=C(N)c1ccc(OCCCOc2ccc(C(=N)N)cc2)cc1
inactive: [3] | [5] | [6] | [7]
active: [2] 18.5 µM | [10] 23.3 µM

CCCC(=O)O[C@]1(C(=O)COC(=O)CC)CC[C@H]2[C@@H]3CCC4=CC(=O)CC[C@]4(C)[C@H]3[C@@H](O)C[C@@]21C
inactive: [1] | [3] | [4] | [7]
active: [8] 6.57 µM | [10] 8.27 µM

CN(C)CCN(Cc1ccsc1)c1ccccn1
not listed: [8] | [10]
inactive: all other assays above

CO[C@@H]1[C@@H](OC)[C@H](C)[C@@](O)(CC(=O)O)O[C@H]1[C@H](C)[C@H]1O[C@@]2(CC[C@@](C)([C@H]3CC[C@@](C)([C@@H]4O[C@@H]([C@H]5O[C@](C)(O)[C@H](C)C[C@@H]5C)C[C@@H]4OC4C[C@H](OC)[C@@H](OC)[C@H](C)O4)O3)O2)C[C@H](O)[C@H]1C (stereo not given in full)
active: [8] 1.31 µM | [1] 0.657 µM | [2] 1.85 µM | [9] 7.37 µM | [3] 0.522 µM | [10] 2.08 µM | [4] 0.522 µM | [5] 0.465 µM | [7] 6.57 µM

Cc1nc(N)nc(N)c1-c1ccc(Cl)c(Cl)c1
active: [8] 0.147 µM | [10] 0.147 µM | [6] 2.61 µM
inactive: [4] | [5] | [7]

CCC1(c2cnc[nH]2)Cc2ccccc2C1
inactive: [9]
active: [8] 3.29 µM | [3] 10.4 µM | [10] 4.14 µM | [4] 14.7 µM | [5] 16.5 µM | [7] 16.5 µM

CC(C)=CCC/C(C)=C/CC/C(C)=C/C(=O)OCC(=O)[C@@]1(O)CC[C@H]2[C@@H]3CCC4=CC(=O)C=C[C@]4(C)[C@H]3[C@@H](O)C[C@@]21C
inactive: [9] | [7]
active: [8] 18.5 µM | [2] 20.8 µM | [5] 16.5 µM

CCCC(=O)O[C@]1(C(=O)CCl)[C@@H](C)C[C@H]2[C@@H]3CCC4=CC(=O)C=C[C@]4(C)[C@@]3(F)C(=O)C[C@@]21C
active: [8] 14.7 µM
inactive: [6] | [7]

CC(C)(C)CC(=O)OCC(=O)[C@@]1(O)CC[C@H]2[C@@H]3CCC4=CC(=O)C=C[C@]4(C)[C@H]3[C@@H](O)C[C@@]21C
not listed: [2] | [5]
inactive: all other assays above

CC(=O)OCC(=O)[C@@]1(O)CCC2C3CCC4=CC(=O)CC[C@]4(C)C3[C@@H](O)C[C@@]21C (stereo not given in full)
active: [10] 26.1 µM | [5] 11.7 µM
inactive: [1] | [2] | [4] | [7]

COc1c(C)c2c(c(O)c1C/C=C(\C)CCC(=O)OCCN1CCOCC1)C(=O)OC2
active: [8] 1.65 µM | [3] 1.31 µM | [10] 1.47 µM | [5] 2.33 µM
inactive: [4]

Nc1ccc2cc3ccc(N)cc3nc2c1
active: [8] 8.27 µM | [1] 16.5 µM | [2] 9.27 µM | [9] 5.85 µM | [3] 11.7 µM | [10] 9.27 µM | [4] 23.3 µM | [5] 5.85 µM | [6] 5.22 µM

CCc1cc2cc(OC)c(OC)cc2c(Cc2ccccc2)n1
active: [5] 18.5 µM
not listed: [4]
inactive: all other assays above

Nc1c2ccccc2nc2ccccc12
active: [8] 3.29 µM | [1] 3.69 µM | [9] 3.29 µM | [3] 2.93 µM | [10] 2.93 µM | [5] 16.5 µM | [6] 3.29 µM | [7] 4.65 µM
